Out of some 320,000 compounds screened, about 2,100 (0.66%) were called active. Roughly 53% stayed inconclusive and do not appear here. The call rests on the fitted dose curve; in most records, active means well fitted inhibition curve with a large enough effect in the signal ratio, with a control signal flat (not every such curve was filed as active); inconclusive means small, poorly fitted or top-dose-only effect, or effect the other way, or a change in a side signal; inactive means flat fitted curve, though single readings scatter; the % refers to the signal ratio. Shown is part of a subset that was picked to be rich in actives.
Potency means the concentration at half of the fitted maximal effect.

The nature of the experiment: qHTS Assay for Lipid Storage Modulators in Drosophila S3 Cells.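 On cell number change: cells counted by Cell Tracker Red CMTPX staining in the red channel.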 On lipid storage change, negative = inhibition: on the % scale 0 is the no-effect control and ±100 the full control effect. The note with it: BODIPY lipid droplet fluorescence, 18-24 h, cells fed with added oleic acid; cell number change: measured here: cell count max response; series mostly up to 46.1 µM; lipid storage change, negative = inhibition: at the top concentration. In a few lines: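 Drosophila S3 cells loaded with oleic acid (400 uM, as added) and compounds at several concentrations; lipid droplets imaged by 488-nm laser-scanning cytometry, 500–530 nm intensity and object ratio to cell channel. Percent activity normalized to 20 uM Triacsin C.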
As to `COCCn1c(SCC(=O)c2c(N)n(C3CC3)c(=O)[nH]c2=O)nnc1-c1ccc(Cl)cc1`, the “lipid storage change, negative = inhibition” value is 5.65% (inactive) and the cell number change is -5.22%.

As to `CC(C)CNC(=O)NC(=O)COC(=O)C1CSC2(c3ccc(F)cc3)CCC(=O)N12` (centres undefined), the compound was classed as inactive and the cell number change worked out at 5.71%.

With `COC(=O)c1ccc(COC(=O)C2CC(O)CN2S(=O)(=O)c2ccc([N+](=O)[O-])cc2)cc1` (centres undefined), the “lipid storage change, negative = inhibition” value is -0.843% (inactive) and the cell number change is 2.24%.

As to `CCOCCCNc1nc(-c2ccccc2)nc2ccccc12`, the Potency is 4.61 µM (active) and the cell number change is 9.97%.

As for `COc1cc(/C=C2\SC(=S)N(CC(=O)O)C2=O)ccc1OS(=O)(=O)c1ccc(C)cc1`, the “lipid storage change, negative = inhibition” value is -18.6% (inactive) and the cell number change came out at -2.94%.

As for `C/C(=C\C=C(C#N)C#N)c1cc(C#N)c(N)o1`, the Potency was 16.4 µM (active) and the cell number change was -22.3%.

Turning to `O=CN1CCN(C(=O)c2ccccc2Cl)CC1`, the Potency is 16.4 µM (active) and the cell number change was -3.9%.

Consider `CN1CCN(C(=O)/C=C/c2ccc([N+](=O)[O-])cc2)CC1`, for which the “lipid storage change, negative = inhibition” value was -0.257% (inactive) and the cell number change worked out at -5.05%.

As for `CCOC(=O)C1=CN(c2cccc(F)c2)C=C(C(=O)OCC)C1c1cc(OC)c(O)c([N+](=O)[O-])c1`, the compound was classed as inactive.

As for `S=C1NC2=C(CCCC2)C2(CCCCC2)N1`, the result was inactive and the cell number change was 0.876%.

Consider `CC(=O)N(CCC(c1ccco1)C(C)C)Cc1ccc(OC(C)C)cc1` (centres undefined), for which the “lipid storage change, negative = inhibition” value was -3.84% (inactive) and the cell number change stood at -2.37%.

As for `CC(=O)C(Cc1ccccc1)NC(=O)COC(=O)CCN1C(=O)C2CC=CCC2C1=O` (centres undefined), the “lipid storage change, negative = inhibition” value is 11% (inactive) and the cell number change amounted to 7.02%.

As for `CCCCC1CCC(C(=O)N(C)CC(=O)Nc2cccc(F)c2)CC1` (centres undefined), the Potency is 0.651 µM (active) and the cell number change is 20.8%.

With `O=[N+]([O-])c1ccc(Oc2ccc(OCc3ccccc3)cc2)nc1`, the “lipid storage change, negative = inhibition” value is -0.254% (inactive) and the cell number change is -9.11%.

As to `Cc1ccc(NC(=O)C2CCN(S(C)(=O)=O)CC2)cc1`, the “lipid storage change, negative = inhibition” value is -13.2% (inactive) and the cell number change was 1.04%.

`O=c1c(Cl)c(NCc2ccc(F)cc2Cl)cnn1C12CC3CC(CC(C3)C1)C2`: the “lipid storage change, negative = inhibition” value is 1.12% (inactive) and the cell number change is -5.4%.

`Cn1cnnc1SCC(=O)Nc1ccc(F)cc1F`: the “lipid storage change, negative = inhibition” value was 16% (inactive) and the cell number change came to -0.713%.

Take `CCC(C)NC(=O)CSc1c2c(nc3ccccc13)CCCC2` (centres undefined): the “lipid storage change, negative = inhibition” value is -0.588% (inactive) and the cell number change is -7.84%.

`O=C1NCCN1C(=O)C12CC3CC(CC(C3)C1)C2`: the “lipid storage change, negative = inhibition” value is 0.211% (inactive) and the cell number change is -1.76%.

Turning to `Cc1cc(Cl)ccc1NC(=S)NCC(C)C`, the “lipid storage change, negative = inhibition” value was 4.75% (inactive) and the cell number change is -2.85%.

Turning to `CCN(CC)CCCn1c(=S)[nH]c2cc(C(=O)OC)ccc2c1=O`, the Potency is 3.66 µM (active) and the cell number change is 12.4%.

As for `Nc1c(C(=O)NCC2CCCO2)sc2nc3c(c(-c4ccco4)c12)CC/C3=C\c1ccco1` (centres undefined), the Potency is 8.2 µM (active) and the cell number change was found to be 3.45%.

As to `COc1cccc(-c2cc(C(=O)N/N=C/c3ccco3)c3ccccc3n2)c1`, the “lipid storage change, negative = inhibition” value is -13.5% (inactive).

As for `Cc1ccc(S(=O)(=O)Nc2ccc3nc(N)sc3c2)cc1`, the “lipid storage change, negative = inhibition” value is 16.5% (inactive) and the cell number change came out at -27.3%.

`NNC(=O)/C(=C\c1ccc(Br)cc1)NC(=O)c1cccs1`: the “lipid storage change, negative = inhibition” value was 0.151% (inactive) and the cell number change stood at 2.9%.

Regarding `COc1ccc([C@@H]2C[C@@H](c3ccccc3)Oc3cc(OC)c(OC)c(OC)c32)cc1`, the “lipid storage change, negative = inhibition” value was -12.6% (inactive) and the cell number change is -1.66%.

On to `Cc1ccc(NC2SC(=O)N(CC(=O)O)C2=O)cc1` (centres undefined), for which the Potency is 23.1 µM (active) and the cell number change is -7.73%.

`CCCCCCSc1ccc([C@@H]2[C@H]3C(=O)N(CC)C(=O)[C@H]3[C@]3(C(=O)OC)CCCN23)cc1`: the Potency is 0.517 µM (active).

For the compound `CCOc1ccc(N(CC(=O)NCCOc2ccc(C)cc2)S(=O)(=O)c2ccccc2)cc1`, the “lipid storage change, negative = inhibition” value was 2.62% (inactive) and the cell number change is 23.7%.

For `O=C1/C(=C/c2ccccc2)SC(=S)N1C1CCS(=O)(=O)C1` (centres undefined), the “lipid storage change, negative = inhibition” value was -6.37% (inactive) and the cell number change is 7.35%.

For the compound `COC(=O)c1ccc(N2C(=O)c3cc(N4CCOCC4)c([N+](=O)[O-])cc3C2=O)cc1`, the “lipid storage change, negative = inhibition” value was 1.86% (inactive) and the cell number change is 0.29%.

On to `Cc1cccc(OCCOCCN2CCOCC2)c1C`, for which the “lipid storage change, negative = inhibition” value is 4.65% (inactive) and the cell number change was 8.47%.

`CCOC(=O)N1CCN(C(=O)CCCCCn2c(=S)[nH]c3ccsc3c2=O)CC1`: the “lipid storage change, negative = inhibition” value is 14.1% (inactive) and the cell number change is 6.09%.

Turning to `O=[N+]([O-])C1=CC=C2C(=NC3(CCCCC3)N2O)C1=NCCO`, the “lipid storage change, negative = inhibition” value was -7.19% (inactive) and the cell number change is -8.38%.

For `CCOC(=O)N1CCC(NC(=O)c2ccc(CO)c(C(=O)NC3CCN(C(=O)OCC)CC3)c2)CC1`, the “lipid storage change, negative = inhibition” value was 5.33% (inactive).

For the compound `O=C(NCc1ccccc1F)c1cccc(S(=O)(=O)N2CCCCCC2)c1`, the “lipid storage change, negative = inhibition” value was -28% (inactive) and the cell number change came to 6.02%.

Take `O=C(NCc1ccccc1Cl)C1CCC(=O)N(CCCN2CCCC2=O)C1` (centres undefined): the “lipid storage change, negative = inhibition” value is -1.29% (inactive) and the cell number change is -14.7%.

As for `Cc1ccc(CNC(=O)C2CCN(c3nnc(N4CCCC4=O)s3)CC2)cc1`, the “lipid storage change, negative = inhibition” value is -27.3% (inactive) and the cell number change came to 24.8%.

In the case of `C=CCN1C(=O)C2(OCCO2)c2cc(C)ccc21`, the “lipid storage change, negative = inhibition” value is -2.45% (inactive) and the cell number change was 5.32%.

Take `O=C(COC(=O)C1CC1)NCc1ccccc1`: the “lipid storage change, negative = inhibition” value was 7.58% (inactive).

`N#CC(C(=O)Nc1ccccc1)=C1CCCCC1`: the call was inactive.

`Cc1cc([N+](=O)[O-])nn1CC(=O)NC(C)c1ccccc1` (centres undefined): the “lipid storage change, negative = inhibition” value is 8.15% (inactive) and the cell number change was -17.7%.

Turning to `O=C(OCc1ccc(F)cc1)c1cc(=O)c2ccccc2o1`, the compound was called inactive and the cell number change was 11.3%.

For `CCC(=O)N(CCC(c1ccccc1)c1ccco1)Cc1cccs1` (centres undefined), the “lipid storage change, negative = inhibition” value is 3.42% (inactive) and the cell number change was determined as 1.01%.

Turning to `O=C(c1ccc(F)c(F)c1)N1CCCc2ccccc21`, the “lipid storage change, negative = inhibition” value is -1.08% (inactive) and the cell number change was 4.4%.

`Cc1ccc(C(=O)N2CCC3(CC2)Oc2ccc(F)cc2C(=O)C32CC(c3ccccc3)=NO2)s1` (centres undefined): the “lipid storage change, negative = inhibition” value is 11.6% (inactive) and the cell number change is 11.1%.

Take `CN1CCN(NC(=O)Nc2ccc(Br)cc2)CC1`: the “lipid storage change, negative = inhibition” value was 2.95% (inactive).

With `O=C(COC(=O)Cc1ccccc1F)Nc1cc(S(=O)(=O)N2CCOCC2)ccc1N1CCCC1`, the result was inactive and the cell number change was 0.15%.
